Measurements: PubChem BioAssay AID1159580 (chemical genetic matrix, 2015)
Several values for one entry are separate records, joined by “and”; a condition that tells them apart may be missing. Identical values can stand only once. The campaign covered roughly 5,500 compounds. About 2,000 (36%) were called active. Roughly 18% stayed inconclusive and do not appear here. No stated cut-off is given here; in the data, active means normalized growth mostly below about 0.91 (no sharp cut-off); inconclusive means no clear call, values can overlap the other calls; inactive means mostly above about 0.92. This is one part of the list.

Assay: chemical genetic growth profiling, strain panel (AID 1159580);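 further: tested at 20 µM; growth read once vehicle control cultures reached saturation at 30 °C; 1 = growth at the plate median or of vehicle wells; lower values mean less growth of the strain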
Details: growth OD

Measured: normalized growth

CC(C)OC(=O)C(C)(C)Oc1ccc(C(=O)c2ccc(Cl)cc2)cc1
inactive: S. cerevisiae deletion strains, locus YJR075W, strain HOC1, active compounds read low 0.957 and 0.996 | S. cerevisiae deletion strains, locus YKL009W, strain mrt4, active compounds read low 0.906 | S. cerevisiae deletion strains, locus YKL068W, active compounds read low 0.987 | S. cerevisiae deletion strains, locus YKL085W, strain MDH1 (second series), active compounds read low 0.947 | S. cerevisiae deletion strains, locus YKL085W, strain MDH1, active compounds read low 0.947 | S. cerevisiae deletion strains, locus YKL160W, strain elf1, active compounds read low 0.987 | S. cerevisiae deletion strains, locus YKL190W, strain CNB1, active compounds read low 0.974 | S. cerevisiae deletion strains, locus YKR001C, strain vps1, active compounds read low 0.971 | S. cerevisiae deletion strains, locus YKR026C, strain gcn3, active compounds read low 0.959 | S. cerevisiae deletion strains, locus YKR091W, strain srl3, active compounds read low 0.977 | S. cerevisiae deletion strains, locus YLL001W, strain dnm1, active compounds read low 0.96 | S. cerevisiae deletion strains, locus YLL026W, active compounds read low 0.969 | S. cerevisiae deletion strains, locus YLL041C, strain sdh2, active compounds read low 0.975 | S. cerevisiae deletion strains, locus YLR027C, strain aat2, active compounds read low 0.967 | S. cerevisiae deletion strains, locus YLR039C, strain RIC1, active compounds read low 0.935 | S. cerevisiae deletion strains, locus YLR058C, strain SHM2, active compounds read low 1 | S. cerevisiae deletion strains, locus YLR102C, strain apc9, active compounds read low 0.988 | S. cerevisiae deletion strains, locus YLR113W, strain HOG1, active compounds read low 0.942 | S. cerevisiae deletion strains, locus YLR221C, strain rsa3, active compounds read low 0.976 | S. cerevisiae deletion strains, locus YLR258W, strain gsy2, active compounds read low 0.957 | S. cerevisiae deletion strains, locus YLR262C, strain YPT6 (second series), active compounds read low 0.962 | S. cerevisiae deletion strains, locus YLR262C, strain YPT6, active compounds read low 0.984 | S. cerevisiae deletion strains, locus YLR268W, strain sec22, active compounds read low 0.971 | S. cerevisiae deletion strains, locus YLR320W, strain mms22, active compounds read low 0.96 | S. cerevisiae deletion strains, locus YLR330W, strain CHS5, active compounds read low 1.01 | S. cerevisiae deletion strains, locus YLR342W, strain FKS1 (second series), active compounds read low 1.12 | S. cerevisiae deletion strains, locus YLR342W, strain FKS1, active compounds read low 0.955 | S. cerevisiae deletion strains, locus YLR357W, strain rsc2, active compounds read low 0.957 | S. cerevisiae deletion strains, locus YLR370C, strain arc18, active compounds read low 0.967 | S. cerevisiae deletion strains, locus YLR371W, strain rom2, active compounds read low 0.986 | S. cerevisiae deletion strains, locus YLR384C, strain iki3, active compounds read low 0.971 | S. cerevisiae deletion strains, locus YLR418C, strain cdc73, active compounds read low 0.879 | S. cerevisiae deletion strains, locus YML016C, strain PPZ1, active compounds read low 1.01 | S. cerevisiae deletion strains, locus YML032C, strain rad52, active compounds read low 0.984 | S. cerevisiae deletion strains, locus YML120C, strain ndi1, active compounds read low 0.964 | S. cerevisiae deletion strains, locus YML124C, strain tub3, active compounds read low 0.982 | S. cerevisiae deletion strains, locus YMR058W, strain fet3, active compounds read low 0.987 | S. cerevisiae deletion strains, locus YMR078C, strain ctf18, active compounds read low 0.982 | S. cerevisiae deletion strains, locus YMR125W, strain sto1, active compounds read low 0.942 | S. cerevisiae deletion strains, locus YMR129W, active compounds read low 0.97 | S. cerevisiae deletion strains, locus YMR205C, strain PFK2, active compounds read low 0.923 | S. cerevisiae deletion strains, locus YMR223W, strain ubp8, active compounds read low 0.958 | S. cerevisiae deletion strains, locus YMR231W, strain pep5, active compounds read low 0.969 | S. cerevisiae deletion strains, locus YMR263W, strain SAP30, active compounds read low 1 | S. cerevisiae deletion strains, locus YMR307W, strain GAS1, active compounds read low 0.807 and 0.993 | S. cerevisiae deletion strains, locus YNL067W, strain RPL9B, active compounds read low 0.973 | S. cerevisiae deletion strains, locus YNL071W, strain lat1, active compounds read low 0.941 | S. cerevisiae deletion strains, locus YNL128W, strain TEP1, active compounds read low 1.01 | S. cerevisiae deletion strains, locus YNL153C, strain GIM3, active compounds read low 1.01 and 1.02 | S. cerevisiae deletion strains, locus YNL175C, strain NOP13, active compounds read low 1.02 | S. cerevisiae deletion strains, locus YNL183C, strain NPR1, active compounds read low 0.893 | S. cerevisiae deletion strains, locus YNL197C, strain WHI3, active compounds read low 1.03 | S. cerevisiae deletion strains, locus YNL209W, strain ssb2, active compounds read low 0.983 | S. cerevisiae deletion strains, locus YNL224C, strain SQS1, active compounds read low 0.991 | S. cerevisiae deletion strains, locus YNL233W, strain BNI4, active compounds read low 0.978 | S. cerevisiae deletion strains, locus YNL248C, strain rpa49, active compounds read low 0.997 | S. cerevisiae deletion strains, locus YNL250W, strain rad50, active compounds read low 0.989 | S. cerevisiae deletion strains, locus YNL271C, strain bni1, active compounds read low 0.985 | S. cerevisiae deletion strains, locus YNL298W, strain CLA4, active compounds read low 0.992 | S. cerevisiae deletion strains, locus YNL307C, strain MCK1, active compounds read low 0.973 | S. cerevisiae deletion strains, locus YNL322C, strain KRE1 (second series), active compounds read low 0.983 | S. cerevisiae deletion strains, locus YNL322C, strain KRE1, active compounds read low 1.01 and 0.984 | S. cerevisiae deletion strains, locus YNR049C, strain mso1, active compounds read low 0.98 | S. cerevisiae deletion strains, locus YNR052C, strain pop2, active compounds read low 0.991 | S. cerevisiae deletion strains, locus YOL006C, strain TOP1, active compounds read low 0.61 | S. cerevisiae deletion strains, locus YOL012C, strain htz1 0.615 | S. cerevisiae deletion strains, locus YOL147C, strain pex11, active compounds read low 0.984 | S. cerevisiae deletion strains, locus YOR001W, strain rrp6, active compounds read low 0.99 | S. cerevisiae deletion strains, locus YOR061W, strain CKA2, active compounds read low 0.986 | S. cerevisiae deletion strains, locus YOR069W, strain VPS5, active compounds read low 1.01 | S. cerevisiae deletion strains, locus YOR070C, strain gyp1, active compounds read low 0.971 | S. cerevisiae deletion strains, locus YOR080W, strain dia2, active compounds read low 0.972 | S. cerevisiae deletion strains, locus YOR083W, strain WHI5 (second series), active compounds read low 1.12 | S. cerevisiae deletion strains, locus YOR083W, strain WHI5, active compounds read low 0.996 | S. cerevisiae deletion strains, locus YOR106W, strain vam3, active compounds read low 0.927 | S. cerevisiae deletion strains, locus YOR136W, strain idh2, active compounds read low 0.989 | S. cerevisiae deletion strains, locus YOR144C, strain elg1, active compounds read low 0.992 | S. cerevisiae deletion strains, locus YOR184W, strain ser1, active compounds read low 0.909 | S. cerevisiae deletion strains, locus YOR231W, strain MKK1, active compounds read low 0.949 | S. cerevisiae deletion strains, locus YOR265W, strain rbl2, active compounds read low 0.97 | S. cerevisiae deletion strains, locus YOR270C, strain vph1, active compounds read low 0.799 | S. cerevisiae deletion strains, locus YOR290C, strain snf2, active compounds read low 0.97 | S. cerevisiae deletion strains, locus YOR316C, strain cot1, active compounds read low 0.988 | S. cerevisiae deletion strains, locus YPL051W, strain arl3, active compounds read low 1 | S. cerevisiae deletion strains, locus YPL055C, strain LGE1, active compounds read low 0.971 | S. cerevisiae deletion strains, locus YPL078C, strain atp4, active compounds read low 0.985 | S. cerevisiae deletion strains, locus YPL106C, strain sse1, active compounds read low 1.02 | S. cerevisiae deletion strains, locus YPL240C, strain hsp82, active compounds read low 0.994 | S. cerevisiae deletion strains, locus YPL241C, strain CIN2, active compounds read low 0.99 and 0.991 | S. cerevisiae deletion strains, locus YPL256C, strain CLN2, active compounds read low 0.953 | S. cerevisiae deletion strains, locus YPR119W, strain clb2, active compounds read low 0.983 | S. cerevisiae deletion strains, locus YPR141C, strain kar3, active compounds read low 0.985 | S. cerevisiae deletion strains, locus YPR163C, strain tif3, active compounds read low 0.981 | S. cerevisiae deletion strains, locus YPR167C, strain met16, active compounds read low 0.984 | S. cerevisiae deletion strains, strain wtn01, active compounds read low 0.987 | S. cerevisiae strains, strain wild type, active compounds read low 0.993
